Test results reported in PubChem BioAssay (NCI).
The panel holds about 79,000 compounds, 15% with a hit somewhere; the sample as a whole holds those more often. Calls of active or inactive are those of the source. Rule as the data show it: active = growth inhibition above about 70%; inactive = the rest.

What was measured:
[1] = NCI Yeast Anticancer Drug Screen. Data for the rad50 strain (AID 155);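 also: 0% = growth of vehicle-only cultures of the same strain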; conditions: S. cerevisiae rad50 strain growth inhibition; at 50.0 µM; hits give high values
Outline: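 DNA repair mutant yeast, compound exposure, growth read-out; inhibition is taken relative to vehicle.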

[2] = NCI Yeast Anticancer Drug Screen. Data for the mec2-1 strain (AID 157); conditions: S. cerevisiae mec2-1 strain, at 50.0 µM, hits give high values
Outline: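 Compounds were applied to mec2-1 yeast cells. Their growth was then compared with that of vehicle-treated cultures to give growth inhibition.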

[3] = NCI Yeast Anticancer Drug Screen. Data for the sgs1 mgt1 strain (AID 161);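 also: 0% = growth of cultures given vehicle only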; conditions: S. cerevisiae sgs1 mgt1 strain, at 50.0 µM, hits give high values
Outline: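 Yeast cells carrying a defined DNA-repair defect were exposed to test compounds. Growth inhibition was measured relative to vehicle-treated controls.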

[4] = NCI Yeast Anticancer Drug Screen. Data for the bub3 strain (AID 167); conditions: S. cerevisiae bub3 mutant strain, at 50.0 µM, hits give high values
Outline: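 In this screen, a yeast mutant lacking normal mitotic checkpoint function is challenged with compound. Relative growth versus vehicle gives the inhibition value.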

[5] = NCI Yeast Anticancer Drug Screen. Data for the mlh1 rad18 strain (AID 175); conditions: S. cerevisiae mlh1 rad18 strain growth inhibition; at 50.0 µM; hits give high values
Outline: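 A repair-deficient yeast strain is exposed to test compound, and growth is scored relative to vehicle-treated controls.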

[6] = NCI Yeast Anticancer Drug Screen. Data for the cln2 rad14 strain (AID 165);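 also: 0% = growth equal to vehicle treated cultures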; conditions: S. cerevisiae cln2 rad14 strain, at 50.0 µM, hits give high values
Outline: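 Strain: cln2 rad14 yeast, altered in cell cycle control and DNA damage repair. Read-out: growth inhibition vs vehicle.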

Measured: growth inhibition

CCCCCCC(=O)CC(SCCS)c1ccc(Cl)c(Cl)c1 (stereo not given)
inactive: [1] 4.65% | [2] 16.2% | [3] -4.3% | [4] -1.4% | [5] 6.3%

Cc1cc2c(=O)cc(-c3ccccc3Cl)oc2c(C(=O)O)c1C
inactive: [1] -3.1% | [2] -10.3% | [3] -4.45% | [6] 8.2% | [5] -18.6%

Nc1nc(N)c2cc(S(=O)(=O)c3ccccc3)ccc2n1
inactive: [1] 26.1% | [2] 8.7% | [3] -8.9% | [4] -26.1% | [5] -40.5%

Cc1cc2c(c(=O)o1)C(C)CC(c1c(O)cc(C)oc1=O)O2 (stereo not given)
inactive: [1] 15.3% | [2] 5.35% | [3] 16.8% | [4] 14.1% | [5] 20.6%

CC(C)SC1SCC2C(=O)N(C)C3(CC3C)C(=O)OCC(NC(=O)c3nc4ccccc4cc3O)C(=O)NC(C)C(=O)N(C)C1C(=O)N(C)C1(CC1C)C(=O)OCC(NC(=O)c1nc3ccccc3cc1O)C(=O)NC(C)C(=O)N2C (stereo not given)
inactive: [2] 68%
active: [1] 70.4% | [3] 78% | [4] 78.8% | [5] 81.2%

O=C(O)c1cccc(NC(=O)C(F)(F)F)c1
inactive: [1] -1.1% | [2] 1.6% | [3] -18.9% | [4] -6.05% | [5] -2.15%

CC(=O)Nc1ccc(Br)cc1
inactive: [1] 0.85% | [2] -5.6% | [3] -18.4% | [4] -17.1% | [5] 0.1%

CN(C)CCC(=O)c1cccnc1
inactive: [1] 9.9% | [2] -17.1% | [3] -3.35% | [4] 5.65% | [5] -1.2%

Nc1ncnc2c(C3OC(CO)C(O)C3O)nsc12 (stereo not given)
inactive: [1] -6.8% | [2] -23.6% | [3] -37.1% | [4] -32.1% | [5] -38%

Cc1ccc(OCC2OC(n3cnc4c(N(C)C)nc(Br)nc43)CC2Oc2ccc(C)cc2)cc1 (stereo not given)
inactive: [1] 17.5% | [2] -4.8% | [3] 13.1% | [4] 2.45% | [5] -17%

CN1C2C=CC(=O)C1C1C(=O)N(c3ccccc3)C(=O)C12 (stereo not given)
inactive: [1] 25.2% | [2] 45.1% | [3] 54% | [4] 23.8% | [5] 27.1%

O/N=C(/CC(O)(c1ccccc1)c1ccccc1)c1ccccc1
inactive: [1] 22.6% | [2] -6.8% | [3] 7.8% | [4] -17.9% | [5] 27.4%

Oc1ccc2ccccc2c1C(c1ccccc1)N1CCOCC1 (stereo not given)
inactive: [1] -2.5% | [2] -11% | [3] -5.9% | [4] -12.4% | [5] -15.2%

CSc1ccc(NC(=O)Nc2ccc(Nc3ccccc3)cc2)cc1
inactive: [1] -0.95% | [2] 29.8% | [3] 15.1% | [4] 14.2% | [5] 23.3%

C[C@]12CCC(=O)C=C1CC[C@@H]1C2CC[C@]2(C)Nc3[nH]ncc3CC12 (stereo not given in full)
inactive: [1] -22.2% | [2] 9.6% | [3] 37.4% | [4] 11.8% | [5] 27.1%

CCCOC(=O)c1c(Cl)c(Cl)c(Cl)c(Cl)c1C(=O)OCCC
inactive: [1] 12.8% | [2] -20.8% | [3] 4.8% | [4] -15.2% | [5] 8.3%

Cc1ccc(NC(=O)Nc2ccc(C)cc2)cc1
inactive: [1] 0.7% | [2] -14.9% | [3] -12.8% | [4] -2.3% | [5] -18.1%

COc1ccc(C2=C/C(=C/c3cccc(OC)c3OC)C(=O)O2)cc1
inactive: [1] -10.6% | [2] 0.65% | [3] 11.9% | [4] -11.2% | [5] -5.35%

Cc1c(C2CCC(=O)C2)c2ccccc2n1C (stereo not given)
inactive: [1] -3.05% | [2] -23.3% | [3] -4.6% | [6] 15.4% | [5] 3.5%

CS(=O)(=O)c1nsc(N)n1
inactive: [1] -14% | [2] -8.6% | [3] -5.25% | [4] -0.1% | [5] 2.7%

CC(=O)NC(Cc1ccc(F)cc1)C(=O)O (stereo not given)
inactive: [1] -1.75% | [2] -7.85% | [3] -18.1% | [4] -27.6% | [5] -17.9%

O=C1c2ccccc2C(c2ccccc2)C1c1ccccc1 (stereo not given)
inactive: [1] 22.8% | [2] 15.9% | [3] 17.6% | [4] 20.6% | [5] 0.8%

CC(N)CCC(=O)O (stereo not given)
inactive: [1] -16.1% | [2] -27.4% | [3] -15.7% | [4] -32.1% | [5] -31%

Cc1ccc2[nH]c(=S)n(CCc3ccccc3)c(=O)c2c1
inactive: [1] -1.95% | [2] -23% | [3] 29.9% | [4] 10.4% | [5] 13.7%

CCCOC(=O)C(O)c1ccc(C)cc1 (stereo not given)
inactive: [1] -1.5% | [2] -11.8% | [3] 12.9% | [4] 5.7% | [5] -14.7%

CCOC(=O)/C(=C\c1ccccc1Cl)C(C)=O
active: [1] 99.3% | [2] 98.8% | [3] 99.5% | [4] 98.8% | [5] 99.5%

O=c1[nH]c(/C=C(\O)c2ccncc2)nc2ccccc12
inactive: [1] -7.6% | [2] -23.2% | [3] -6.45% | [4] -9% | [5] -17.9%

COC1C(=O)OC(=O)C1OC (stereo not given)
inactive: [1] -73% | [2] -15.1% | [3] -1.05% | [4] -8.55% | [5] 14.9%

O=C(O)CCSSCCCS(=O)O
inactive: [1] -26.6% | [2] -3% | [3] 36% | [4] 0.45% | [5] -2.2%

NNc1nc2ccccc2c(=O)n1NC(=O)C(=O)Nc1cccc(C(F)(F)F)c1
inactive: [1] -0.35% | [2] 17.6% | [3] -3.9% | [4] -6.15% | [5] 31.4%

N#Cc1c(Br)n(C2OC(CO)C(O)C2O)c2ncncc12 (stereo not given)
inactive: [1] 1.5% | [2] 7.5% | [3] 1.55% | [4] 4.7% | [5] 2.7%

N/N=C/c1ccc2ccccc2n1
inactive: [1] -14.4% | [2] -12.6% | [3] -17.4% | [4] 12.6% | [5] -19.6%

CC(=O)c1cccc2cc(CC(=O)c3ccccc3)c(=O)oc12
inactive: [1] 12.2% | [2] 5.6% | [3] 6.4% | [4] 11.1% | [5] 1.35%

CCOC(=O)N/N=C(\Cc1ccccc1)OCC
inactive: [1] 16% | [2] 13.2% | [3] 8.45% | [4] 14.6% | [5] 39.2%

CCN(CC)P(=O)(c1ccc2c(c1)OCCOCCOCCOCCO2)N(CC)CC
inactive: [1] 28.9% | [2] 22.9% | [3] 21.7% | [4] 33.6% | [5] 37%

C1=C[CH]([Sn]([CH]2C=Cc3ccccc32)([CH]2C=Cc3ccccc32)[CH]2C=Cc3ccccc32)c2ccccc21 (stereo not given)
inactive: [1] -14.2% | [2] -6.75% | [3] -1% | [4] 1.2% | [5] -1.7%

CCC(c1ccc(OC)cc1)c1cc2c(cc1OCCO)OCO2 (stereo not given)
active: [1] 70.9% | [3] 81.7% | [5] 96.3%
inactive: [2] 66.3% | [4] 58.1%

C=CCNC(=S)Nc1c(C)cc(C)cc1C
inactive: [1] 7.2% | [2] 8.4% | [6] -51.4% | [4] 4.3% | [5] 12.2%

COc1ccc(C2CC(c3c(C)nn(-c4ccccc4)c3-c3ccc(C)cc3O)=NN2c2ccccc2)cc1 (stereo not given)
inactive: [1] -3.95% | [2] -12.3% | [6] -2% | [4] -3% | [5] 50.5%

O=[N+]([O-])c1ccc(F)cc1
inactive: [1] -1.3% | [2] 5.25% | [6] -17.4% | [4] 7.15% | [5] 4.75%

Cc1ccc(S(=O)(=O)N/N=C(\C(=N/OCc2ccccc2)c2ccccc2)c2ccccc2)cc1
inactive: [1] 43.4% | [2] -3.75% | [6] 14.8% | [4] 10.8% | [5] 9.65%

COc1ccc(C(O)C(O)(c2ccccc2)c2ccc(OC)cc2)cc1 (stereo not given)
inactive: [1] -6.05% | [2] -4.1% | [6] -19.1% | [4] 19.9% | [5] -11.6%

COc1ccc(CCl)c(C)c1OC
inactive: [1] 32.7% | [2] 5.75% | [6] 2.75% | [4] 16.1% | [5] -10.7%
